Bioassay records from PubChem.
This excerpt belongs to a sample that is enriched for hits.
ST2 IL33 inh = IL1RL1 inhibition. Q01638. AlphaLISA ST2-Fc/biotin-IL-33 interaction, 1 h. inhibition, % for hits at 17 µM. hit rate 2.3% among 78,000. AID 1259354; in the data active = inhibition above about 30%
Target sequence (Q01638 whole entry, looked up): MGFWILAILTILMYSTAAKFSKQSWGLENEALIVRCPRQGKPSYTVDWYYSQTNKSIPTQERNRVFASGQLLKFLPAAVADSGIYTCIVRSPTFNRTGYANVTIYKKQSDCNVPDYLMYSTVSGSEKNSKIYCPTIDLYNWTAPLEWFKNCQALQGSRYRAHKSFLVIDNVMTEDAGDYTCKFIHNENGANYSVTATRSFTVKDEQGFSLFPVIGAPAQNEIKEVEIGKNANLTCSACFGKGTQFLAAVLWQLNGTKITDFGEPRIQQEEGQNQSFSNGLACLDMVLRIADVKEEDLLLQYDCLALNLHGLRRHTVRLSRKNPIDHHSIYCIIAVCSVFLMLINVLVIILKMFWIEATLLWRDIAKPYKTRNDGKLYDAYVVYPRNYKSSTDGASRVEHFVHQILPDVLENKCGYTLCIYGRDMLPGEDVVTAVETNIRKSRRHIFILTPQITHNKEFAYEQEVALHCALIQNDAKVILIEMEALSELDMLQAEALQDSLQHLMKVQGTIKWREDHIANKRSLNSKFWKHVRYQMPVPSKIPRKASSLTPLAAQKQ
An asterisk follows results filed as active; i = inactive; ! = a repeat was not active.

SMILES	ST2 IL33 inh
COc1ccc2cc3cc(C(=O)NCCN4CCOCC4)oc3nc2c1	i
Cc1ccc(F)c(-c2ncccc2NC(=O)C(C)C)c1	i
O=[N+]([O-])c1ccc(N2CCN(c3ccccc3)CC2)c(S(=O)(=O)N2CCCCC2)c1	50%*
Cc1ccc(S(=O)(=O)Nc2cccc(Cl)c2)cc1	i
CC1CC(C)CN(CCCNC(=O)CSc2cc(=O)n(C)c3cc(Cl)ccc23)C1 (stereo not drawn)	i
CC(=O)N1c2c(cc(Br)cc2S(=O)(=O)N2CCCCCC2)CC1C (stereo not drawn)	i
O=C(CCC1CCCCC1)NC1CCCC1	i
CC(C)(C)S(=O)(=O)c1sc(C=O)cc1C=O	i
COc1ccccc1NC(=O)Cn1cnc([N+](=O)[O-])n1	i
CCCCN(CCCC)S(=O)(=O)c1cccc2nonc12	31%*
CCN(CC)c1ccc(N=Cc2cccc(OC)c2O)cc1	94%*
O=C1C=C(Nc2ccc(Cl)cc2)C(=O)N1c1ccccc1	i
CC(C(=O)NCc1cccc(Cl)c1)N(c1ccccc1)S(C)(=O)=O (stereo not drawn)	i
O=C(Cn1cnc2c(cnn2-c2ccc(F)cc2)c1=O)N1CCc2ccccc21	i
COc1cc(NC(=O)C(C)(C)Oc2ccc(Cl)cc2)c(OC)cc1Cl	i
CNc1ncnc2c1C(c1ccccc1)c1c(NC)ncnc1O2	i
CCN(CC)C(=O)C1CCCN(Cc2c(Cl)cccc2Cl)C1 (stereo not drawn)	i
COc1ccc(C(=O)NC(O)C(Cl)(Cl)Cl)cc1 (stereo not drawn)	i
CCOc1ccccc1NC(=O)c1ccc(OC)cc1	i
COc1cc([N+](=O)[O-])cc(CN2CCN(c3ccccc3F)CC2)c1O	i
N#Cc1ccccc1N1C(=O)C2C3C=CC(C3)C2C1=O (stereo not drawn)	i
Cc1ccc(NS(=O)(=O)c2cccnc2)cc1C	i
Nc1ccc(/C=C/C2C=CC=CC2)cc1 (stereo not drawn)	47%*
Cc1ccc(S(=O)(=O)N2CCSC2c2ccc(Br)cc2)cc1 (stereo not drawn)	70%*
Cc1c(N=Cc2ccccc2)cc([N+](=O)[O-])cc1[N+](=O)[O-]	i
SMILES	ST2 IL33 inh
O=C(O)c1c(Cl)ccc(S(=O)(=O)N2CCOCC2)c1Cl	i
CSc1cccc(-n2cc(-c3ccc(Br)cc3)[nH]c2=O)c1	i
O=C(c1ccc(F)cc1)N1CCN=C1SCc1cccc(Cl)c1	i
O=[N+]([O-])c1c(N2CCCC2)c([N+](=O)[O-])c(N2CCCC2)c([N+](=O)[O-])c1N1CCCC1	i
COCC(=O)N1Cc2c(ncn2Cc2ccc(Cl)cc2)C[C@H]1C(=O)OC	i
Cc1c(C(=O)NC(=O)Nc2ccc(Cl)cc2)c(Cl)nc(Cl)c1[N+](=O)[O-]	i
CC(C)Oc1ccc(NC(=O)c2ccc([N+](=O)[O-])cc2Cl)cc1	i
C#CCNC[C@@H]1C=C(C)[C@H](Cc2nnc(-c3ccc(C)cc3)o2)C[C@H]1C(C)C	i
Nc1ccc2c(c1)OC1(CCCCC1)O2	37%*
COc1ccccc1OCCOc1cccc(Cl)c1	i
CN1C[C@@H](NS(=O)(=O)c2ccc(Cl)cc2)C[C@H]1c1nc(-c2ccccc2)no1	i
CCCCOC(=O)Nc1ccccc1F	i
CCC(=O)N1CCc2cc(Br)cc(S(=O)(=O)NCCC(C)C)c21	i
COc1ccc(C2=N/C(=C\c3cccc(OC)c3OC)C(=O)O2)cc1[N+](=O)[O-]	i
Cc1cc(C)nc(N2CCN(c3ncnc4c3cnn4-c3ccccc3)CC2)n1	i
O=C(O)C[C@@H]1CCN(C(=O)Nc2ccccc2)C[C@@H]1CCN1CCN(c2ccc(F)cc2)CC1	69%*
COc1cccc(Cn2c(CNS(=O)(=O)c3ccccc3Cl)nc3cccnc32)c1	i
CC1=C(C(=O)OCCOc2ccccc2)C(c2cccc3ccccc23)NC(=O)N1 (stereo not drawn)	i
N[C@@H]1CC[C@@H](NC(=O)c2ccc3c(c2)ncn3CCO)C1	i
COc1cc(CC2(CCC(=O)N(Cc3c(C)nn(C)c3C)C(C)C)CCC(=O)N2)ccc1F (stereo not drawn)	i
C=CCSc1nnc2c(n1)[nH]c1c(C)cc(C)cc12	i
FC(F)(F)c1cc(-c2cccs2)nc(NC2CCCC2)n1	i
Cc1ccccc1-c1cc(O)c2c(c1)CN(C(=O)Cc1ccccn1)CCO2	i
COc1cccc(Nc2nc(-c3ccc(F)cc3)cs2)c1	i
CC(C)(C)n1cnc2cc(NCc3ccc(Cl)cc3Cl)ccc21	i
SMILES	ST2 IL33 inh
CCCCc1ncc(CN2CCc3[nH]cnc3C2c2cccc(O)c2)[nH]1 (stereo not drawn)	37%*
O=C(NCCCN1CCCCCC1)c1cc2cc3ccc(Cl)cc3nc2o1	44%*!
O=C(NCc1ccc(F)cc1Cl)C1CCN(S(=O)(=O)N2CCCC2)CC1	i
CC(=O)N1CCc2cc(Br)cc(S(=O)(=O)CC(=O)Nc3ccc(C)c(C)c3)c21	i
CCC(C)c1ccc(NC(=O)c2ccccc2[N+](=O)[O-])cc1 (stereo not drawn)	i
CC1(O)c2ccccc2C(=O)N1Cc1ccccc1 (stereo not drawn)	i
NC(=O)C1CCN(C(=O)Nc2ccc(Cl)c(Cl)c2)CC1	i
COc1ccc(/C=C/c2nc(-c3ccccc3O)n(-c3ccccc3)n2)cc1OC	36%*
O=C(CN1C(=O)/C(=C\c2ccc(C(F)(F)F)cc2)Sc2ccccc21)NCCN1CCCC1	39%*
CCCOc1ccc(C(=O)Nc2sc3c(c2C#N)CC(C)(C)OC3)cc1	i
Cc1nn(CCCC(=O)Nc2ccc(Cl)cc2)c(C)c1[N+](=O)[O-]	i
CC(C)C[C@@H](NC(=O)[C@@]1(O)C[C@@H](O)[C@H](O)[C@@H](NC(=O)c2cccnc2)C1)C(N)=O	i
CCNc1ccccc1-c1nc2ccccc2[nH]c1=O	i
COc1ccc(NC(=O)C(C)(C)Oc2ccc(Cl)cc2)cc1OC	i
O[C@@H]1C[C@@H](c2nc(-c3ccc(C(F)(F)F)cc3)no2)N(Cc2cc3ccccc3o2)C1	i
CC(C)c1ccc(C2C(=C(O)c3ccc(Cl)cc3)C(=O)C(=O)N2c2cccnc2)cc1 (stereo not drawn)	i
CCOC(=O)c1ccc(OC(=O)c2sc3ncn(CC)c(=O)c3c2C)cc1	i
O=S(=O)(Nc1ccc(Nc2ccccc2)c(NS(=O)(=O)c2ccccc2)c1)c1ccccc1	i
CC(=O)N1c2c(cc(Br)cc2S(=O)(=O)NCCc2ccccc2Cl)CC1C (stereo not drawn)	i
O=C(O)c1ccc(CN2CCN(c3ccc([N+](=O)[O-])cc3)CC2)cc1	i
Cc1ccc(/C=C(/C#N)c2nc(-c3ccc(Br)cc3)cs2)o1	52%*
Cc1ccc(S(=O)(=O)N2CCOCC2)cc1C(=O)Nc1cccnc1	i
CCOc1ccc2c(=O)c(-c3nc4ccccc4s3)coc2c1	30%*
Cc1ccccc1NCN1C(=O)C2C3C=CC(C3)C2C1=O (stereo not drawn)	i
